# In publication PMC6212790, “How bacterial xenogeneic silencer rok distinguishes foreign from self DNA in its resident genome”:
# Whole data set: some 33,000 sequences, median “e-score” near -0.037, cut for the highest 2% near 0.34. The sample holds the highest values, similar sequences and a random draw of the others, so the mix is not that of the screen.
# Target: T1, GST-Rok (full length) (Bacillus subtilis subsp. subtilis str. …, UniProt O34857 1-191)
# T1 sequence: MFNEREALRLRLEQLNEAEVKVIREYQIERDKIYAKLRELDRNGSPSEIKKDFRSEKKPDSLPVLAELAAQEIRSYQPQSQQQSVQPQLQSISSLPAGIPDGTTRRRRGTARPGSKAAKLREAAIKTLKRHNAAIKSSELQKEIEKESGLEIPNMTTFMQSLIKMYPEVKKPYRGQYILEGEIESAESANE
# Test: protein binding microarray; Rok is a gene silencer of Bacillus subtilis; high values mean tight binding
# Details: protein: recombinant; tags: GST (pTH5325, pDEST15-Magic modified); dsDNA, one strand shown
# Procedure, shortened: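 Every oligonucleotide joins a 25-mer constant primer to a 35-mer variable part drawn from a de Bruijn sequence of order 10, so each non-palindromic 8-mer appears at least 32 times and each palindromic 8-mer 16 times. The preference for every 8-mer is reported as a unitless, rank-based enrichment score (E-score). This score spans 0.5 for the most favored 8-mer to −0.5 for the most disfavored.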
row,Sequence,binding signal [E-score]
1,GATCAATA,0.157
2,CATATCTA,0.293
3,ACAAAATA,0.34
4,TCTACTCA,0.206
5,AAACTAGG,0.252
6,GAAACTTC,0.224
7,TCGGTAGA,0.231
8,CACAGTGA,0.137
9,TAGTAGGA,0.209
10,ATTTACTA,0.459
11,ATATTCTA,0.424
12,CATAATCA,0.164
13,AGTGAATG,0.0707
14,CCAGATAG,0.188
15,AAACTCCA,-0.0432
16,AATGGGTA,0.289
17,GACTATCA,-0.0777
18,CTCGAGCA,-0.112
19,CCGAATTA,0.235
20,GCAAAAAC,0.0325
21,ATATTAAA,0.377
22,CACTAGTG,0.0643
23,GAATTACC,0.216

row,Sequence,binding signal [E-score]
1,AGCAGTAT,0.015
2,AATCTATC,0.377
3,CTAGTTCC,0.188
4,CGACAGCG,-0.036
5,AAATTACA,0.301
6,AGCTACAT,0.364
7,GCAGATAC,0.0143
8,GTATTCAA,0.0317
9,ACAGATAT,0.153
10,ATACTAGC,0.321
11,CATTTCTA,0.288
12,GTATTGTA,0.238
13,GAGATTGA,0.0297
14,AATTCTAA,0.252
15,AGTGCGTC,0.0828
16,TAAAAATA,0.369
17,AGGTATAA,0.322
18,GTCAGTAA,0.00175
19,GACTAGGA,-0.00844
20,AGTTAAAA,0.197
21,CTAGAAAA,0.291
22,CATGGTCA,-0.1
23,ATGTACAA,0.311

row,Sequence,binding signal [E-score]
1,AGGTTGAC,-0.156
2,AACTAAAC,0.138
3,AAAATACA,0.344
4,CCTAATTA,0.228
5,GCTCTACA,-0.114
6,ACGACCGC,0.0315
7,CGAGTTTC,0.0534
8,AAACTATG,0.195
9,AACTATCA,0.417
10,CAGAACTA,0.301
11,AAACTCTT,0.188
12,TAGATATA,0.339
13,AAAACTCC,0.0005
14,AGTACTGG,0.156
15,AAGTGAGC,-0.093
16,CAGGAGAA,-0.111
17,CAATCTAC,0.365
18,ACTAGATA,0.402
19,AAATTACC,0.347
20,AGACGCTG,-0.151
21,CATTAATC,0.219
22,GATACATA,0.388
23,AAGTATAC,0.251

row,Sequence,binding signal [E-score]
1,GAATGGCC,-0.15
2,GCATATGC,0.129
3,AATGTAGG,0.174
4,CTACAGAC,0.12
5,AACTAGCG,0.241
6,AGGGTACG,-0.168
7,CGATTATA,0.215
8,ATGTACAT,0.409
9,GATATACA,0.25
10,AACATACG,0.205
11,AGTTAGGG,-0.0305
12,AAATGTAC,0.343
13,CTCACTCA,0.0449
14,AACGAAGC,-0.108
15,ATAGTTAG,0.319
16,TCATTCAA,-0.111
17,CATGCTGA,-0.132
18,AGTAATAG,0.365
19,CGTTCCAC,-0.021
20,ACATGTAC,0.358
21,AAAACCTA,0.255
22,TATACAGA,0.342
23,AGAATAAG,0.105

row,Sequence,binding signal [E-score]
1,ACTAAAAC,0.303
2,CGGCGAAG,0.0313
3,ACCTATAT,0.301
4,GTACATAC,0.28
5,CTAAAAAC,0.082
6,ATTGGTGA,0.0777
7,CTAGCTAA,0.133
8,CCTCAGTA,0.0795
9,ACATCTAC,0.272
10,ACTTCGTC,-0.0747
11,TACGAGAA,0.113
12,ATTATTAC,0.382
13,TAATACGA,0.377
14,GTTATATA,0.296
15,CCAAACTA,0.364
16,CAACTGAA,-0.0305
17,CCTGTTGA,-0.00587
18,AATTACCC,0.215
19,TAGAACTA,0.406
20,CCATGTAG,0.271
21,ACTAGCGG,0.188
22,AGTCTGCG,0.0274
